Laboratory results published in PubChem BioAssay.
Activity calls are given as the source filed them.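 Rule for the calls, unless noted: active = visually confirmed hit in the image check and inhibition above 20%; inconclusive = visually confirmed hit but inhibition not above 20%; inactive = no visual hit in the image check.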

Key:
[1] = inhibitors of TNFa-induced NFkB p65 translocation, primary screen, imaging, HUVEC, MLSMR starter and 10KST1 sets (AID 438;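 active = inhibition above 20% together with a positive visual image hit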;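 note: compound added about 3h40 before a 20 min TNFalpha stimulation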;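 for inhibition: signal is the nuclear over cytoplasmic p65 intensity ratio per well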); details: HUVEC TNFa-induced p65 nuclear translocation; cell count: measured here: nuclei count (cytotoxicity indicator), at 2.08 µM; inhibition: at 2 µM, stronger effect = higher value, 0% TNFa-plus-vehicle, 100% no-TNFa wells
[2] = reduction of polyQ htt aggregates in cells – imaging, exon1htt(103Q)mCFP cells, high-content imaging, primary screen (AID 483;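 active = visual image review flags a hit and inhibition of aggregation exceeds 20%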;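 note: compound exposure lasted 3 days before fixation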;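 for nuclei count: percent of the per-plate median nuclei count of sample wells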); details: exon1htt(103Q)mCFP cell line, aggregate imaging, at 2 µM; inhibition of aggregation: stronger effect = higher value; nuclei count: measured here: cell count, toxicity
[3] = endothelial E-selectin expression blockers – imaging, HUVEC, immunofluorescence, MLSMR starter and 10KST1 sets, primary screen (AID 487); details: HUVEC TNFalpha-induced E-selectin immunofluorescence imaging, at 2 µM; inhibition: stronger effect = higher value; nuclei count: measured here: cell number, toxicity;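 for inhibition: signal is fraction of cell area covered by stained E-selectin grains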;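 for nuclei count: 100% = median nuclei count of all wells on the same plate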
[4] = target: Voltage-gated potassium channel subunit beta-2 (Rattus norvegicus) (UniProt P62483); assay: inhibitors of rat Kvbeta2 reductase activity – biochemical, NADPH fluorescence, primary screen (AID 622;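 active = fluorescence slope higher than the sample average by over 3 SD, cut at about -0.22 in these data, passing the limit was not always enough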;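 note: slope of raw intensity against log time taken from 70 to 1610 s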); details: recombinant KvBeta, 4-cyanobenzaldehyde reduction, at 10 µM, stronger effect = higher value
[5] = target: Voltage-gated potassium channel subunit beta-2 (Rattus norvegicus) (UniProt P62483); assay: enhancers of rat Kvbeta2 NADPH turnover – biochemical, NADPH fluorescence, primary screen (AID 623;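 active = NADPH fluorescence slope more negative than the mean of all samples by about 3 SD, 99.7% confidence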;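 note: fluorescence intensity change per second fitted from 20 to 320 s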); details: Recombinant KvBeta, NADPH fluorescence decrease slope, 10 min; at 10 µM; stronger effect = lower value
[6] = target: Alpha-2C adrenergic receptor (Homo sapiens) (UniProt P18825); assay: compounds altering alpha2C-coupled GIRK flux – cell-based, HEK293 alpha2C/GIRK1/2, thallium flux, primary screen (AID 624;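 active = fluorescence slope after compound addition differing from the mean of all screened samples at 99.7% confidence, in either direction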;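 note: slope of fluorescence ratio to pre-addition baseline per second over 15 to 24 s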); details: thallium flux BTC fluorescence, at 10 µM, actives lie on both sides
[7] = blockers of RIG-like receptor reporter activation – cell-based, Sendai virus stimulus, luciferase, 10K MLSCN set, TLR/RLR signaling modifier project, primary screen (AID 602276;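 active = inhibition at or above 50% at 10 µM; inactive = inhibition below 50%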;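 note: firefly luciferase from ISG56 promoter only with Renilla not read in this screen; 0% = Sendai virus plus DMSO and 100% = medium plus DMSO without virus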); details: HEK293 RL24 IRF3 luciferase reporter, at 10 µM, stronger effect = higher value
[8] = TLR3 IRF3 reporter activation blockers – cell-based, poly I:C stimulus, luciferase, 10K MLSCN set, primary screen (AID 602277;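 active = inhibition of the reporter signal at or above 50%; inactive = inhibition below 50%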); details: HEK293-TLR3 RL24 IRF3 luciferase reporter, at 10 µM, stronger effect = higher value

Sequence of Voltage-gated potassium channel subunit beta-2 (Rattus norvegicus) (P62483 whole entry, looked up): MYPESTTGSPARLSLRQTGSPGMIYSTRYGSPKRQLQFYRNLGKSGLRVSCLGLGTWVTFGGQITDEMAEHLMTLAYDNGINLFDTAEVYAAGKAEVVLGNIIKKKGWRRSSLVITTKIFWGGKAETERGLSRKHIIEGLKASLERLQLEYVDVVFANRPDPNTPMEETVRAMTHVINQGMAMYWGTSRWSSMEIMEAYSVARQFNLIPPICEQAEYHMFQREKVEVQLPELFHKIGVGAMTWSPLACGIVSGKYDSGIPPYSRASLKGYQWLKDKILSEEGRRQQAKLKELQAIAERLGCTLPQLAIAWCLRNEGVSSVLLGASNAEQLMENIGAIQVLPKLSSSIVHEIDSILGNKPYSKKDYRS
Sequence of Alpha-2C adrenergic receptor (Homo sapiens) (P18825 whole entry, looked up): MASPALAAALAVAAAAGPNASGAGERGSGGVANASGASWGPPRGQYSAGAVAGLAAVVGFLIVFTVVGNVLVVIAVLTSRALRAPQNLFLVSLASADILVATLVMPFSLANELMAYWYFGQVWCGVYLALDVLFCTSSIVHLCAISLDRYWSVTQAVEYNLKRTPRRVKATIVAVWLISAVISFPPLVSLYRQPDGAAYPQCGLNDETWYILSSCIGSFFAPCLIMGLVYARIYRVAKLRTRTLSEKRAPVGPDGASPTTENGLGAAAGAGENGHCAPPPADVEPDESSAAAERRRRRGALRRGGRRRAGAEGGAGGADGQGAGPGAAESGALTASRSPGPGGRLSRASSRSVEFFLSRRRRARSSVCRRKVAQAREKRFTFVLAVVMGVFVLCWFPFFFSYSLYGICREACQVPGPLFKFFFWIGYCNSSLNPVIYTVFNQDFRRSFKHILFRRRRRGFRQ

Row | Compound | cell count [1] | inhibition [1] | inhibition of aggregation [2] | nuclei count [2] [%] | inhibition [3] | nuclei count [3] [%] | fluorescence slope [4] | NADPH fluorescence slope [5] | slope [6] | inhibition [7] | inhibition [8]
1 | Cc1cc(C(=O)CSc2nc3ccccc3n2CCC#N)c(C)n1Cc1cccs1 | 440 | 10.6% (inactive) | -70.3% (inactive) | 102 | -412% (inactive) | 158 | -0.32 (inactive) | -4.6e-05 (inactive) | 0.00574 (inactive) | 20.7% (inactive) | -7.47% (inactive)
2 | COc1ccc(CCNc2oc(-c3ccccc3OC)nc2C#N)cc1 | 216 | -4.3% (inactive) | 4% (inactive) | 86.1 | -19.1% (inactive) | 88.6 | -0.413 (inactive) | 2.3e-05 (inactive) | 0.00318 (inactive) | -0.337% (inactive) | 12.4% (inactive)
3 | O=C(O)c1ccc2noc(-c3ccccc3)c2c1 | 755 | -8.7% (inactive) | 16.9% (inactive) | 103 | -15% (inactive) | 123 | -0.378 (inactive) | -3.4e-05 (inactive) | 0.00344 (inactive) | -20.8% (inactive) | -49.6% (inactive)
4 | Cc1cccc(NC(=O)c2cc3ccccc3o2)c1 | 549 | -23% (inactive) | 10.7% (inactive) | 103 | 15.3% (inactive) | 157 | -0.506 (inactive) | 1.8e-05 (inactive) | 0.00578 (inactive) | -17.2% (inactive) | -74.5% (inactive)
5 | CC1CCC(NC(=O)C2CCN(c3cnccn3)CC2)CC1 (stereo not drawn) | 579 | -52% (inactive) | -0.6% (inactive) | 102 | -108% (inactive) | 116 | -0.575 (inactive) | -6.7e-05 (inactive) | 0.00693 (inactive) | -0.638% (inactive) | -2.17% (inactive)
6 | Cc1cccc(NC(=O)c2oc3c(c2C)C(=O)CC(C)(C)C3)n1 | 256 | -4% (inactive) | -4.5% (inactive) | 90.8 | -63.6% (inactive) | 93.5 | -0.403 (inactive) | -7.1e-05 (inactive) | 0.00548 (inactive) | -18% (inactive) | -30.8% (inactive)
7 | COc1ccc(CCNC(=O)c2cc(C(C)C)on2)cc1OC | 825 | 9.2% (inactive) | -27% (inactive) | 102 | 2.8% (inactive) | 110 | -0.567 (inactive) | -1.2e-05 (inactive) | 0.00632 (inactive) | 2.63% (inactive) | 18.2% (inactive)
8 | COc1ccc(-c2noc(COc3ccc(Cl)c(C)c3)n2)cc1 | 553 | 11.9% (inactive) | -13.5% (inactive) | 103 | -14% (inactive) | 94.1 | -0.527 (inactive) | -4.1e-05 (inactive) | 0.00784 (inactive) | 7.55% (inactive) | 20.3% (inactive)
9 | Cn1c(=O)oc2cc(S(=O)(=O)NC3CCN(Cc4ccccc4)CC3)ccc21 | 621 | -6.3% (inactive) | 59.7% (active) | 70.5 | -37.9% (inactive) | 99.7 | -0.57 (inactive) | 1.4e-06 (inactive) | 0.0068 (inactive) | 10.4% (inactive) | 33.8% (inactive)
10 | COc1ccc(CCNC(=O)CSc2nnnn2-c2ccccc2OC)cc1OC | 681 | -1.1% (inactive) | 1.5% (inactive) | 106 | -10.8% (inactive) | 109 | -0.531 (inactive) | -5.1e-05 (inactive) | 0.00687 (inactive) | 15.3% (inactive) | 31.8% (inactive)
11 | CN(C)CCNc1oc(-c2ccccc2F)nc1C#N | 648 | 7.1% (inactive) | -11.1% (inactive) | 110 | -40% (inactive) | 116 | -0.062 (active) | 9.2e-06 (inactive) | 0.00579 (inactive) | 0.672% (inactive) | 34.3% (inactive)
12 | Cn1c(=O)cc(OCC(=O)NCCCN2CCN(Cc3ccccc3)CC2)c2ccccc21 | 505 | -6.9% (inactive) | 4.5% (inactive) | 86.8 | -124% (inactive) | 135 | -0.556 (inactive) | 2.6e-05 (inactive) | 0.00749 (inactive) | -11.8% (inactive) | 31.2% (inactive)
13 | Cc1ccc(Nc2cc(C)nc3ncnn23)c(Cl)c1 | 551 | 7.9% (inactive) | -2.9% (inactive) | 69.8 | -65.9% (inactive) | 104 | -0.491 (inactive) | 4.8e-06 (inactive) | 0.00625 (inactive) | 6.25% (inactive) | 18.4% (inactive)
14 | CC(=O)C1=C(O)C(=O)N(C2CCCCC2)C1c1ccccc1 (stereo not drawn) | 467 | -10.8% (inactive) | -19.1% (inactive) | 104 | -95.4% (inactive) | 176 | -0.448 (inactive) | -9.9e-06 (inactive) | 0.00562 (inactive) | 18.2% (inactive) | 15.5% (inactive)
15 | CCC(C)NCC(O)COCc1ccc(Cl)cc1 (stereo not drawn) | 296 | -2% (inactive) | -4% (inactive) | 98.9 | -9.3% (inactive) | 86.6 | -0.484 (inactive) | -5.9e-06 (inactive) | 0.00563 (inactive) | 15.4% (inactive) | 20.9% (inactive)
16 | CCCCCC(=O)N(CN1C(=O)CCC1=O)c1ccccc1 | 806 | 5.4% (inactive) | -9.8% (inactive) | 100 | 21.6% (inactive) | 111 | -0.283 (inactive) | -4e-05 (inactive) | 0.00618 (inactive) | 9.92% (inactive) | 13.3% (inactive)
17 | O=C(CSc1nnc(Cn2c(=O)sc3ccccc32)n1-c1ccccc1)Nc1nccs1 | 645 | 1.8% (inactive) | 9.1% (inactive) | 110 | -7.4% (inactive) | 104 | -0.58 (inactive) | -2.9e-05 (inactive) | 0.00712 (inactive) | 2.86% (inactive) | 16.4% (inactive)
18 | COc1cccc(NC(=O)CSc2nnc(Cc3cccn3C)n2-c2ccc(F)cc2)c1 | 567 | -3.3% (inactive) | 38.3% (inactive) | 85.3 | 26.6% (inactive) | 110 | -0.594 (inactive) | -2.4e-05 (inactive) | 0.00609 (inactive) | -1.59% (inactive) | 15.6% (inactive)
19 | O=c1cc(CN2CCN(c3ccc(F)cc3)CC2)nc2sccn12 | 280 | 3.4% (inactive) | 19.5% (inactive) | 95 | -8.5% (inactive) | 109 | -0.477 (inactive) | 2.3e-05 (inactive) | 0.00346 (inactive) | -6.74% (inactive) | 0.252% (inactive)
20 | Cc1cc(N)n2nc(-c3ccccc3)cc2n1 | 492 | 1.2% (inactive) | 0% (inactive) | 98.3 | -15.5% (inactive) | 110 | -0.421 (inactive) | -8.6e-05 (inactive) | 0.00566 (inactive) | -31.2% (inactive) | -74.6% (inactive)
21 | CC12CCC(C(=O)O)(c3nc(C#N)c(C#N)nc31)C2(C)C (stereo not drawn) | 437 | -4.7% (inactive) | 26.3% (inactive) | 90.9 | -15.3% (inactive) | 106 | -0.618 (inactive) | -3.8e-05 (inactive) | 0.0041 (inactive) | 15.9% (inactive) | 21.6% (inactive)
22 | CC(C)OC(=O)CSc1nnc(-c2ccco2)n1N | 618 | 0% (inactive) | 7.4% (inactive) | 93.2 | -1% (inactive) | 97.5 | -0.422 (inactive) | -2.8e-05 (inactive) | 0.00405 (inactive) | 0.828% (inactive) | 17% (inactive)
23 | CC(C)C(C(=O)Nc1ccc2c(c1)OCO2)N1C(=O)c2ccccc2C1=O (stereo not drawn) | 696 | -1% (inactive) | 10.6% (inactive) | 109 | 77.1% (active) | 85 | -0.411 (inactive) | -8.9e-05 (inactive) | 0.00641 (inactive) | 14.6% (inactive) | 25.5% (inactive)
24 | Cc1ccc(Nc2nc(Oc3ccc(=O)[nH]n3)nc(N(C)C)n2)cc1 | 377 | 2.8% (inactive) | 13.2% (inactive) | 101 | -65.6% (inactive) | 111 | -0.498 (inactive) | -4.2e-05 (inactive) | 0.00563 (inactive) | 8.86% (inactive) | 11.8% (inactive)
25 | Cc1cc2c(c(=O)n1C)C(Cc1ccccc1)C(C#N)=C(N)O2 (stereo not drawn) | 620 | -20.7% (inactive) | 24.9% (inactive) | 99.1 | -61.8% (inactive) | 117 | -0.322 (inactive) | -3.8e-05 (inactive) | 0.00445 (inactive) | 9.72% (inactive) | 14.5% (inactive)
26 | CCCCn1nnnc1NCc1cccs1 | 412 | 2.9% (inactive) | 0.4% (inactive) | 105 | -66.2% (inactive) | 119 | -0.52 (inactive) | -1.2e-05 (inactive) | 0.00631 (inactive) | 4.2% (inactive) | -0.68% (inactive)
27 | CCCCn1c(CN2CCN(c3ccc(F)cc3)CC2)nc2c1c(=O)n(C)c(=O)n2C | 574 | 14.4% (inactive) | 1.3% (inactive) | 90.1 | -6.8% (inactive) | 82.5 | -0.53 (inactive) | -3.3e-05 (inactive) | 0.00657 (inactive) | 1.37% (inactive) | 3.77% (inactive)
28 | Cc1ccc(-c2nc(N)n(C(=O)c3cccnc3)n2)cc1 | 359 | 5.5% (inactive) | -19.9% (inactive) | 113 | -110% (inactive) | 109 | -0.339 (inactive) | -5.3e-06 (inactive) | 0.00801 (inactive) | 0.795% (inactive) | 22.5% (inactive)
